Consider 27 compounds from PubChem BioAssay (EPA / NIEHS).

The source made the active and inactive calls. Rule for the calls: active = hit-call score of the fitted dose curve at least 0.9, where 1 is the maximum; inactive = score below 0.9.

Read-out in the assay: Interleukin 17A (IL17A), IL17A (gene 3605)
The assay is described as follows: BSK_BT_xIL17A: BioMAP Diversity Plus: BT Assay for Interleukin 17A (IL17A) Biomarker Activity (AID 2284229). The settings on record: primary human B cells with PBMC. The procedure: BSK_BT is a cell-based, multiplexed-readout assay that uses B cell and peripheral blood mononuclear cells, a human vascular primary cell co-culture, with measurements taken at 24 hours after chemical dosing in a microplate: 96-well plate.BSK_BT_xIL17A is an assay component measured in the BSK_BT assay. It measures secreted IL-17A related to regulation of gene expression using LumineX xMAP technology.Data from the assay component BSK_BT_xIL17A was analyzed at the endpoint, BSK_BT_xIL17A, in the positive analysis fitting direction relative to DMSO as the negative control and baseline of activity. Using a type of cytokine quantitation reporter, gain or loss-of-signal activity can be used to understand protein changes. To generalize the intended target to other relatable targets, this assay endpoint is annotated to the 'cytokine' intended target family, where the subfamily is 'interleukins'.
The levels of cell surface (or secreted, indicated by the prefix "s") biomarker endpoints were measured by ELISA. Overt cytotoxicity to cells in confluent adherent cultures (all systems other than the BT system) was assessed by measuring total protein levels using sulforhodamine B (SRB) staining in parallel cultures at the time of biomarker measurements, indicated as SRB endpoints. For proliferation assays for adherent cell types, individual cell types are cultured at sub-confluence and relative cell numbers quantified by SRB staining at time points optimized for each system (48 h: 3C and CASM3C systems; 72 h: BT and HDF3CGF systems; 96 h: SAg system). SRB was performed by staining cells with 0.1% SRB after fixation with 10% TCA and reading wells at 560 nm.Viability and proliferation of PBMC (T cells) was quantified by Alamar Blue reduction for the SAg and BT systems. For PBMC viability (referred to as PBMC Cytotoxicity within the assay endpoint names), cells were plated (75,000/well in a 96-well plate) and then chemical samples added for 1 h before addition of activators, SEB and TSST-1 (20 ng/mL final concentration each). Cells were incubated for 90 h. Then, Alamar Blue (20 uL/well) (Invitrogen, Cat DAL1100) was added for 6 h, and the plates were read with a fluorescence microplate reader at 546/580 nm (excitation/emission). For PBMC proliferation, cells were plated and activated as above but incubated for only 16 h prior to addition of Alamar Blue. Plates were read after 6 h.
`CCCCC(CC)COC(=O)c1ccccc1O` (configuration not stated): the outcome was inactive. For the compound `CCCCNc1ccc(NCCCC)c2c1C(=O)c1ccccc1C2=O`, the result was inactive.

On to `COCc1c(C(C)C)nc(C(C)C)c(/C=C/[C@@H](O)C[C@@H](O)CC(=O)O)c1-c1ccc(F)cc1`, for which the AC50 (commonly the concentration at which the activity in the assay is half-maximal) was 0.312 µM (active). On the same count and under the same terms, for `CCCCC/C=C\C/C=C\CCCCCCCC(=O)OC` the value was 23.8 µM (active). In the case of `C=CCOc1c(Br)cc(Br)cc1Br`, the result was inactive. On the same count and under the same terms, next, `CCCCCCCCc1ccc(Nc2ccc(CCCCCCCC)cc2)cc1`: “inactive”; `C=CCOCC(O)CCl` (configuration not stated): “inactive”. Take `CCO[Si](CCCN=C=O)(OCC)OCC`: the result was inactive. On the same count and under the same terms, for `O=Nc1ccc(O)cc1` the value was “inactive”; for `CC1OC1C1CCC2(C)OC2C1` (configuration not stated), “inactive”; for `c1ccc(-c2ccccn2)nc1`, “inactive”. Take `O=C(Cl)c1cc(C(=O)Cl)cc(C(=O)Cl)c1`: the half-maximal activity concentration (AC50) is 15.4 µM (active). Turning to `C/C=C\C/C=C/CCCCCCCCOC(C)=O`, the AC50 was 15.1 µM (active).

For `O=C(Nc1ccccc1SSc1ccccc1NC(=O)c1ccccc1)c1ccccc1`, the AC50 was 5.93 µM (active). On to `N#[N+]c1ccc2c(S(=O)(=O)[O-])cccc2c1O`, for which the result was inactive. Same read-out and setting: for `CCOc1nc(F)cc2nc(S(=O)(=O)Nc3c(Cl)cccc3C(=O)OC)nn12` the value was “inactive”; for `C=CC=CC=CCCCCC`, “inactive”; for `CC(C)C(=O)C(C)C`, “inactive”. `O=c1c2ccccc2oc2ccccc12`: the outcome was inactive. With `CC(C)(c1cc(Br)c(OCCO)c(Br)c1)c1cc(Br)c(OCCO)c(Br)c1`, the AC50 was 20.8 µM (active). For `c1ccc2c(c1)ccc1cc3c(ccc4ccccc43)cc12`, the outcome was inactive. Turning to `CCCCCCCCCCCCCCCC[N+](C)(C)CC`, the AC50 was 1.63 µM (active). With `C#CC1(O)CC[C@H]2[C@@H]3CCC4=CCCC[C@@H]4[C@H]3CC[C@@]21C` (some centres not stated), the AC50 was 14.5 µM (active). Same read-out and setting: for `C=CC(=O)OCC(Br)CBr` (configuration not stated) the value was 7.7 µM (active). Consider `c1ccc2c(c1)ccc1ncccc12`, for which the outcome was inactive. With `S=C(NC1CCCCC1)NC1CCCCC1`, the outcome was inactive.

In the case of `COc1ccc2nc(N)sc2c1`, the outcome was inactive.
